PubChem BioAssay (EPA / NIEHS)
“And” between values parts separate entries of the source, which are not always exact repeats. Identical values can stand only once. Results filed as inconclusive are left out. Where a structure was tested more than once in an assay, its records may differ in their call. The source made the active and inactive calls. How the source made its calls, unless noted: active means hit-call score of the fitted dose curve at least 0.9, where 1 is the maximum; inactive means score below 0.9.

Key:
[1] = target: Paired box protein Pax-6 (Homo sapiens) (UniProt P26367); experiment: ATG_Pax6_CIS: Attagene CIS-FACTORIAL HepG2 Assay for human Paired Box 6 (PAX6) (AID 2282956); settings: HepG2 CIS-FACTORIAL PAX6 reporter transcription, RNA readout; actives raise or lower the signal
Paired box protein Pax-6 (Homo sapiens), sequence (P26367 whole entry, looked up): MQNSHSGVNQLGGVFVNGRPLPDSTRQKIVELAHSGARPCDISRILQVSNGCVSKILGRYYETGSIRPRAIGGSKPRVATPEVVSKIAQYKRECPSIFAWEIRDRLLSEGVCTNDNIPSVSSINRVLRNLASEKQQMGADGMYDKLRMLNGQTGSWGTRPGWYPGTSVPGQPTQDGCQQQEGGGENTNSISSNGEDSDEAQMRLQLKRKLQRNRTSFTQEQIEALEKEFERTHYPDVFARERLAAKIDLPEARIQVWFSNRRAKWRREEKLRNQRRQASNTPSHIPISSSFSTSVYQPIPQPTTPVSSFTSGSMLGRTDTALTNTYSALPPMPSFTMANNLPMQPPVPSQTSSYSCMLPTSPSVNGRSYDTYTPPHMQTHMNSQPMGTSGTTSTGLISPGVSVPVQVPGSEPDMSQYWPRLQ
Outline: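 Multiplexed cis-reporter HepG2 system; 24 h treatment; reporter mRNA read by RT-PCR/CE fluorescence; bidirectional fit vs DMSO.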

[2] = ATG_PXRE_CIS: Attagene CIS-FACTORIAL HepG2 Assay for human Pregnane X Receptor Element (PXRE) (AID 2282957); settings: HepG2 Attagene CIS-FACTORIAL PXRE reporter, mRNA; actives raise or lower the signal
Outline: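 HepG2 cells transiently transfected with cis-regulated multiple reporter transcription units; endogenous factor activity measured as reporter mRNA 24 h after dosing. RT-PCR, fluorescent primer extension, HpaI digestion, capillary electrophoresis; bidirectional fit versus DMSO baseline.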

[3] = ATG_PPRE_CIS: Attagene CIS-FACTORIAL HepG2 Assay for human Peroxisome Proliferator-activated Response Element (PPRE) (AID 2282958); settings: HepG2 PPRE cis-element reporter, Attagene transcription factor profiling; actives raise or lower the signal
Outline: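 PPRE activity in HepG2: transient cis-reporter transfection, 24 h compound incubation, reporter mRNA by RT-PCR and CE fluorescence; gain/loss fitted against DMSO.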

[4] = ATG_RORE_CIS: Attagene CIS-FACTORIAL HepG2 Assay for human RAR-related Orphan Receptor Element (RORE) (AID 2282959); settings: HepG2 Attagene cis-factorial RORE reporter, mRNA; actives raise or lower the signal
Outline: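 A 24-hour exposure of transfected HepG2 hepatoma cells precedes RNA isolation and reporter RT-PCR. Labeled products are digested with HpaI and resolved by capillary electrophoresis, with gain or loss of signal scored relative to DMSO.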

[5] = ATG_Sox_CIS: Attagene CIS-FACTORIAL HepG2 Assay for human SRY-box transcription factor (SOX) (AID 2282960); settings: HepG2 Attagene cis-factorial SOX reporter, mRNA; actives raise or lower the signal
Outline: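 HepG2, cis reporter units, 24 h exposure. Reporter mRNA: RT-PCR → FAM labelling → HpaI → CE fluorescence. Bidirectional fit vs DMSO.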

[6] = target: Transcription factor Sp1 (Homo sapiens) (UniProt P08047); experiment: ATG_Sp1_CIS: Attagene CIS-FACTORIAL HepG2 Assay for human Specificity Protein 1 (Sp1) (AID 2282961); settings: HepG2 Sp1 cis-reporter transcription, actives raise or lower the signal
Transcription factor Sp1 (Homo sapiens), sequence (P08047 whole entry, looked up, the tested form may be a part): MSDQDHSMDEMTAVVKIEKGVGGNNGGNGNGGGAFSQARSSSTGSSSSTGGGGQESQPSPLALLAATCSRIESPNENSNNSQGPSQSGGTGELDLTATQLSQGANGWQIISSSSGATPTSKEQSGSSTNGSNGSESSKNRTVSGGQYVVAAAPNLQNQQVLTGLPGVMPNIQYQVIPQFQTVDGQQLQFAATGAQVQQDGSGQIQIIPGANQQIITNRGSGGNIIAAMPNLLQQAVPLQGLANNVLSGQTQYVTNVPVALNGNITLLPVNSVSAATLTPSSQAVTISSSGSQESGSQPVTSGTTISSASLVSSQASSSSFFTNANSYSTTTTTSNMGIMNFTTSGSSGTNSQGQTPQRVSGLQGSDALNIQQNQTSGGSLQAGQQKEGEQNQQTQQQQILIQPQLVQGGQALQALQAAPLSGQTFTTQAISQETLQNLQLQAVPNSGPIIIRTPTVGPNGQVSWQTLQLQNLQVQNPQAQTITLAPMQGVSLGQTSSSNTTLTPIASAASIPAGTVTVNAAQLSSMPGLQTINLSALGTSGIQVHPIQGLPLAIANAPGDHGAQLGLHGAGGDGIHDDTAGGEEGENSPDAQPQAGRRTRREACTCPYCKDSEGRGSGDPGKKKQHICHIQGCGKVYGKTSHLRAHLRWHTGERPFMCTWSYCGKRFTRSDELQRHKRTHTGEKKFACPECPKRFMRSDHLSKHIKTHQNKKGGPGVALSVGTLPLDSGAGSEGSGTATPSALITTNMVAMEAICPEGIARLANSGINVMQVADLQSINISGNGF
Outline: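 Liver-derived HepG2 cells, cis-element reporter library, 24 h treatment; RNA isolated, cDNA amplified with reporter-specific primers, FAM-labeled fragments sized on capillary analyzer. DMSO baseline, bidirectional curve fit.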

[7] = ATG_SREBP_CIS: Attagene CIS-FACTORIAL HepG2 Assay for human Sterol Regulatory Element Binding (SREBP) (AID 2282962); settings: HepG2 Attagene cis-factorial SREBP reporter, mRNA; actives raise or lower the signal
Outline: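 mRNA induction of transfected cis-promoter reporters in HepG2 cells, 24 h post-dose. Detection: RT-PCR with 6-FAM-labelled products, HpaI digest, capillary electrophoresis. DMSO served as negative control and baseline.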

[8] = target: Signal transducer and activator of transcription 3 (Homo sapiens) (UniProt P40763); experiment: ATG_STAT3_CIS: Attagene CIS-FACTORIAL HepG2 Assay for human Signal Transducer and Activator of Transcription 3 (STAT3) (AID 2282963); settings: HepG2, Attagene cis-factorial STAT3 reporter transcription; actives raise or lower the signal
Signal transducer and activator of transcription 3 (Homo sapiens), sequence (P40763 whole entry, looked up): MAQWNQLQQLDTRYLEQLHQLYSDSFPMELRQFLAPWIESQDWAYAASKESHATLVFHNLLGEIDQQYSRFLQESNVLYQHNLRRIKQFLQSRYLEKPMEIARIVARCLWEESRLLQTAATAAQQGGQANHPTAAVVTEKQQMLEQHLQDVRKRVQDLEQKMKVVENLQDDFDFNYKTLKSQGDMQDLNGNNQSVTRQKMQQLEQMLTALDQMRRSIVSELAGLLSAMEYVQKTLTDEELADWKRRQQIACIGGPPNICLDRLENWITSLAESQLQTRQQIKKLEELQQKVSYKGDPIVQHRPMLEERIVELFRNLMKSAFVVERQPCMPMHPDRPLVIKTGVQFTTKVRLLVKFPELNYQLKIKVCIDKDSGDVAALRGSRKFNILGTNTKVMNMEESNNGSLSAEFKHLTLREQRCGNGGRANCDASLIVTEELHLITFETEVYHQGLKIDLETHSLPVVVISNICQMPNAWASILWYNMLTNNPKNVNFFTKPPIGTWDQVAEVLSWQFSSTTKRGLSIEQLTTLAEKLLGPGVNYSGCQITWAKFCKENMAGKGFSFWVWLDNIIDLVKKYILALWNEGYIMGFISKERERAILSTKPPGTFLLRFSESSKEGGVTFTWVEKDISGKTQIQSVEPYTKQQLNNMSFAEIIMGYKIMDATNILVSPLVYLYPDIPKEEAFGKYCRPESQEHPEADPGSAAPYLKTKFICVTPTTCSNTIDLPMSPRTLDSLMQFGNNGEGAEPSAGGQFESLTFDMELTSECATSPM
Outline: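 Endogenous STAT3-responsive cis-element activity was read in transiently transfected HepG2 cells after 24 h treatment. Reporter transcripts were quantified via RT-PCR and capillary electrophoresis, with DMSO as negative control and bidirectional curve fitting.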

[9] = ATG_TA_CIS: Attagene CIS-FACTORIAL HepG2 Assay for human TA Basal Promoter (AID 2282964); settings: HepG2 Attagene CIS-factorial TA basal promoter reporter; actives raise or lower the signal
Outline: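 Transient MRTU transfection of HepG2 preceded 24 h compound exposure. Reporter mRNA levels were then read by RT-PCR with capillary electrophoresis, and this background-control endpoint was fitted bidirectionally to DMSO.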

[10] = ATG_TCF_b_cat_CIS: Attagene CIS-FACTORIAL HepG2 Assay for human T-Cell-Factor with beta-catenin (TCF/b-cat) (AID 2282965); settings: HepG2 TCF/beta-catenin cis-reporter transcription, actives raise or lower the signal
Outline: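 Endogenous transcription factor activity is captured through cis-promoter reporter constructs transiently introduced into human HepG2 liver cells. Induced reporter mRNA is measured after 24 h and fitted bidirectionally relative to DMSO.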

[11] = ATG_TAL_CIS: Attagene CIS-FACTORIAL HepG2 Assay for human TAL Basal Promoter (AID 2282966); settings: HepG2 Attagene cis-factorial TAL promoter reporter; actives raise or lower the signal;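 further: background control endpoint measuring basal TAL promoter reporter mRNA not a specific factor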
Outline: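 HepG2 cells were transiently transfected with promoter-driven multiplexed reporter units and dosed for 24 h. Reporter mRNA was measured by RT-PCR with capillary electrophoresis fluorescence; bidirectional fits used DMSO as baseline, serving as a background control.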

[12] = ATG_TGFb_CIS: Attagene CIS-FACTORIAL HepG2 Assay for human Transforming Growth Factor (TGF) (AID 2282967); settings: HepG2 Attagene CIS TGFb reporter, mRNA transcription; actives raise or lower the signal
Outline: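 After a 24-hour incubation with compound, transfected HepG2 cells were lysed for RNA; reporter cDNA was amplified, fluorescently end-labeled and separated by CE. DMSO served as baseline for bidirectional fits.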

[13] = ATG_VDRE_CIS: Attagene CIS-FACTORIAL HepG2 Assay for human Vitamin D Receptor Element (VDRE) (AID 2282968); settings: HepG2 VDRE cis-reporter transcription, actives raise or lower the signal
Outline: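 Reporter mRNA induction, quantified by capillary electrophoresis of fluorescently labelled RT-PCR products, was read 24 h after dosing HepG2 cells carrying transiently transfected cis-regulated reporter units; gain or loss relative to DMSO.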

[14] = target: X-box-binding protein 1 (Homo sapiens) (UniProt P17861); experiment: ATG_Xbp1_CIS: Attagene CIS-FACTORIAL HepG2 Assay for human X-box Binding Protein 1 (XBP1) (AID 2282972); settings: HepG2 XBP1 cis-element reporter, Attagene multiplex; actives raise or lower the signal
X-box-binding protein 1 (Homo sapiens), sequence (P17861 whole entry, looked up, the tested form may be a part): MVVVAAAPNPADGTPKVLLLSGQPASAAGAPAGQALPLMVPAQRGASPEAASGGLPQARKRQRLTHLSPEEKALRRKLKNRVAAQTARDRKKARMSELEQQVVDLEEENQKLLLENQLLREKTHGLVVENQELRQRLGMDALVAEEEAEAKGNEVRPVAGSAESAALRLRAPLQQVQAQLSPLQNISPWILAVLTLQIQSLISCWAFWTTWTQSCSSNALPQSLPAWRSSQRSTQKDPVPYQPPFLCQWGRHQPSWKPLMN
Outline: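 Fluorescence-labelled cDNA fragments from reporter transcripts, separated by capillary electrophoresis, give the signal. Source: HepG2 cells transfected with promoter-driven reporter units, harvested 24 h post-dose. DMSO served as reference for bidirectional curve fitting.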

[15] = target: Estrogen receptor (Homo sapiens) (UniProt P03372); experiment: ATG_ERa_TRANS: Attagene TRANS-FACTORIAL HepG2 Assay for human Estrogen Receptor alpha (ERa) (AID 2282970; active means hit-call score of the fitted dose curve at least 0.9, where 1 is the maximum); settings: HepG2 Attagene TRANS ERa GAL4 reporter, mRNA
Estrogen receptor (Homo sapiens), sequence (P03372 whole entry, looked up, the tested form may be a part): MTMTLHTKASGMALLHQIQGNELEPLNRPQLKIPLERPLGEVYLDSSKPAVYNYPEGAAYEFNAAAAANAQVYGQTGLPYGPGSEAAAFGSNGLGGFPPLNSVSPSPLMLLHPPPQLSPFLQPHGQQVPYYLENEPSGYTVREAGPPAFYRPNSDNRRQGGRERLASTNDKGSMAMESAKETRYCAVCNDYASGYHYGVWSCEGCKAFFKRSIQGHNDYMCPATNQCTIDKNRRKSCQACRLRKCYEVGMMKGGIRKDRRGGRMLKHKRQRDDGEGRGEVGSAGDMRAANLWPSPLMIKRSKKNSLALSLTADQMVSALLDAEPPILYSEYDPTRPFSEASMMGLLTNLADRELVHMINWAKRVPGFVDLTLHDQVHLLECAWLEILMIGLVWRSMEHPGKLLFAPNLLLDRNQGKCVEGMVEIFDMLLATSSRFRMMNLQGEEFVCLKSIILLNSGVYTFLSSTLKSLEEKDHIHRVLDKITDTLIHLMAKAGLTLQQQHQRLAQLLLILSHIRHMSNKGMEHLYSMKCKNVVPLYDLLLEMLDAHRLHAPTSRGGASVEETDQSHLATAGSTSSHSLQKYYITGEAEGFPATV
Outline: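 HepG2 cells transiently transfected with multiplexed GAL4-UAS reporter units; ERa activity read via exogenous chimeric NR-Gal4 protein. After 24 hour compound exposure, reporter mRNA measured by RT-PCR with 6-FAM labelling and capillary electrophoresis; gain-of-signal fitted relative to DMSO.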

[16] = target: Estrogen-related receptor gamma (Homo sapiens) (UniProt P62508); experiment: ATG_ERRg_TRANS: Attagene TRANS-FACTORIAL HepG2 Assay for human Estrogen-Related Receptor gamma (ERRg) (AID 2282977; active means hit-call score of the fitted dose curve at least 0.9, where 1 is the maximum;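 further: hits increase reporter signal over DMSO so potencies reflect activators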); settings: HepG2 Attagene TRANS reporter, ERRg transactivation
Estrogen-related receptor gamma (Homo sapiens), sequence (P62508 whole entry, looked up, the tested form may be a part): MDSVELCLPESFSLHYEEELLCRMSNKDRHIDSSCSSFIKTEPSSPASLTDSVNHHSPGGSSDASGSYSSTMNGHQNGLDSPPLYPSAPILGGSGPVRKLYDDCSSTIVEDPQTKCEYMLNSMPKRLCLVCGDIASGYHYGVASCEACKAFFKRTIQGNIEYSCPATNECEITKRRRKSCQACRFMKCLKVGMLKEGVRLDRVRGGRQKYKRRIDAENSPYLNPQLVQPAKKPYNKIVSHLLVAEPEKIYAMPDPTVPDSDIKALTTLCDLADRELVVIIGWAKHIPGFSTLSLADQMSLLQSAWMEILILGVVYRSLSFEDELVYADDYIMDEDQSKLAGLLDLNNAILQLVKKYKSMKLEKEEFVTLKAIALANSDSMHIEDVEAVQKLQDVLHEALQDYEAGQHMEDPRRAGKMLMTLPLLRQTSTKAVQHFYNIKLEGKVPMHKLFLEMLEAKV
Outline: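 HepG2 cells transiently transfected with multiplexed GAL4-UAS reporter units driven by chimeric NR-Gal4 proteins; 24 h exposure. Reporter mRNA quantified by RT-PCR, fluorescent labelling, HpaI digestion and capillary electrophoresis; gain of signal vs DMSO.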

[17] = target: Nuclear receptor subfamily 1 group I member 3 (Homo sapiens) (UniProt Q14994); experiment: ATG_CAR_TRANS: Attagene TRANS-FACTORIAL HepG2 Assay for human Constitutive Androstane Receptor (CAR) (AID 2282969; active means hit-call score of the fitted dose curve at least 0.9, where 1 is the maximum;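 further: activators raise reporter mRNA above DMSO so AC50 marks induction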); settings: HepG2 Attagene TRANS-FACTORIAL CAR reporter
Nuclear receptor subfamily 1 group I member 3 (Homo sapiens), sequence (Q14994 whole entry, looked up, the tested form may be a part): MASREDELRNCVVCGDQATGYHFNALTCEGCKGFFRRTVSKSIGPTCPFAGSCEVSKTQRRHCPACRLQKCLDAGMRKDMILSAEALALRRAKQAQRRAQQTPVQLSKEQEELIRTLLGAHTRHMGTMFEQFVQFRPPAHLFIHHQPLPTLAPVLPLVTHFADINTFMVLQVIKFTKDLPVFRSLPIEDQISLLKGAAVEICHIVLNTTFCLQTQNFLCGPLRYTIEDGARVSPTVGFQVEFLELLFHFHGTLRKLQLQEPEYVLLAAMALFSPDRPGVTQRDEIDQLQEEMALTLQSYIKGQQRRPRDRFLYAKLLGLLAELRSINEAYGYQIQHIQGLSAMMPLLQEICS
Outline: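 Readout is reporter mRNA induction, quantified by fluorescent primer extension and capillary electrophoresis after RT-PCR. Cells were HepG2 transiently carrying chimeric NR-Gal4 constructs with GAL4-UAS reporters, treated for 24 h; activity scored upward from DMSO.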

[18] = ATG_GAL4_TRANS: Attagene TRANS-FACTORIAL HepG2 Assay for GAL4 (Internal Marker) (AID 2282976; active means hit-call score of the fitted dose curve at least 0.9, where 1 is the maximum); settings: HepG2 Attagene TRANS GAL4 internal marker reporter
Outline: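 HepG2 cells transiently transfected with multiplexed GAL4-UAS reporter constructs were dosed for 24 h. Reporter mRNA was measured by RT-PCR, 6-FAM primer extension, HpaI digestion and capillary electrophoresis, and gain of signal was fitted relative to DMSO.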

[19] = target: Steroid hormone receptor ERR1 (Homo sapiens) (UniProt P11474); experiment: ATG_ERRa_TRANS: Attagene TRANS-FACTORIAL HepG2 Assay for human Estrogen-Related Receptor alpha (ERRa) (AID 2282971; active means hit-call score of the fitted dose curve at least 0.9, where 1 is the maximum); settings: HepG2 Attagene TRANS reporter, ERRa transactivation
Steroid hormone receptor ERR1 (Homo sapiens), sequence (P11474 whole entry, looked up, the tested form may be a part): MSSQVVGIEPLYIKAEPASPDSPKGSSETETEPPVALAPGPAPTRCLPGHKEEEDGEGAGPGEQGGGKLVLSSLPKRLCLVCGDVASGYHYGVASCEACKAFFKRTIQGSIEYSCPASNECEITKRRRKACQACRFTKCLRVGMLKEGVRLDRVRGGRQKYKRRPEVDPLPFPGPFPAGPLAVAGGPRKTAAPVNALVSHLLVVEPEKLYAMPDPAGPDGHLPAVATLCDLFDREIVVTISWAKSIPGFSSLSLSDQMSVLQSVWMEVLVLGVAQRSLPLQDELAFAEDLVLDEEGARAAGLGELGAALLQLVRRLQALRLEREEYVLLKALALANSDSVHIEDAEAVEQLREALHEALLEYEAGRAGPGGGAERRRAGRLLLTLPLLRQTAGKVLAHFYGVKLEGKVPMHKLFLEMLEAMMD
Outline: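 HepG2 cells transiently transfected with multiplexed GAL4-UAS reporter units reading chimeric ERRa-Gal4 activity; 24 h compound exposure. Reporter mRNA measured by RT-PCR, 6-FAM labelling, HpaI digest and capillary electrophoresis; gain of signal fitted versus DMSO baseline.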

Measured: AC50

CCCCOC(=O)CC(CC(=O)OCCCC)(OC(C)=O)C(=O)OCCCC
inactive: [1] | [3] | [4] | [5] | [6] | [7] | [8] | [9] | [10] | [11] | [12] | [14]
active: [2] 1.18 µM and 705 nM | [4] 27.5 µM | [13] 8 µM and 4.3 µM

CN(C)C(=O)C1(N2CCCCC2)CCN(CC[C@@]2(c3ccc(Cl)c(Cl)c3)CN(C(=O)c3ccccc3)CCO2)CC1
inactive: [1] | [3] | [4] | [5] | [6] | [8] | [9] | [11] | [12] | [13] | [15] | [14] | [16]
active: [2] 170 nM | [7] 0.436 µM | [10] 0.98 µM

CCCCCc1ccc(N)cc1
inactive: [1] | [2] | [3] | [4] | [5] | [6] | [7] | [8] | [9] | [11] | [12] | [13] | [17] | [14] | [18]
active: [2] 72.9 µM and 27.4 µM and 21.2 µM | [15] 12.2 µM [middle of 4 runs]

CCCCCCCCOc1ccc(C(=O)c2ccccc2)c(O)c1
inactive: [1] | [2] | [3] | [4] | [5] | [6] | [7] | [8] | [9] | [11] | [12] | [13] | [17] | [15] | [19] | [14] | [16]

O=C1CCC(C2CCCCC2)CC1
inactive: [1] | [3] | [4] | [5] | [6] | [7] | [8] | [9] | [11] | [12] | [13] | [17] | [14] | [18] | [16]
active: [1] 156 µM | [2] 10.4 µM [middle of 4 runs] | [6] 171 µM | [13] 86.8 µM

Cc1cccc2ccccc12
inactive: [1] | [2] | [3] | [4] | [5] | [6] | [7] | [8] | [9] | [10] | [11] | [12] | [13] | [17] | [15] | [19] | [14] | [18]
